HP1b binding inh = inhibitors of HP1-beta chromodomain binding to methylated histone tails; AlphaScreen HP1-beta / biotin-H3K9me3 peptide binding; P83916; AID 540317; actives 0.56% (n = 390,000); Potency, µM (titrated, usually from 114 µM), inactives show top-dose activity change, negative = inhibition, usual class: inhibitors; also: potency is read from the fitted curve at half-maximal effect; nearly all actives have a fitted effect of over 70% in size
Target sequence (P83916 whole entry, looked up): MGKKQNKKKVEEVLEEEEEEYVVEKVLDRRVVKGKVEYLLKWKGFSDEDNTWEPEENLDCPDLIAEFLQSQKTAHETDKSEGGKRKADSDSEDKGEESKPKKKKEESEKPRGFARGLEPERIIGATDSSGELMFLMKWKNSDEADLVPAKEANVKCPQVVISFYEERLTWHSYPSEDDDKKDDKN
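AlphaScreen: HP1-beta (50 nM) preformed 30 min with biotin-H3(1-18)K9me3 peptide (50 nM) in PBS pH 7.4, 0.01% Tween-20. Compound added for 30 min at RT, then streptavidin donor/nickel chelate acceptor beads (10 ug/mL) for 30 min.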
G9a inh = G9a (human) methyltransferase inhibition. G9a H3K9 monomethylation, AlphaScreen, 2 h. Potency, µM (series often up to 102 µM), without a hit: at the highest dose activity, negative = inhibition, hits mostly inhibitors. AID 504332. actives 8.8% (n = 350,000); also: potency is read from the fitted curve at half-maximal effect; % is scaled to controls: 0 for no effect and ±100 for the full control effect; nearly all actives have a fitted effect of over 75% in size
Target sequence (Q96KQ7 913-1193 limits assumed): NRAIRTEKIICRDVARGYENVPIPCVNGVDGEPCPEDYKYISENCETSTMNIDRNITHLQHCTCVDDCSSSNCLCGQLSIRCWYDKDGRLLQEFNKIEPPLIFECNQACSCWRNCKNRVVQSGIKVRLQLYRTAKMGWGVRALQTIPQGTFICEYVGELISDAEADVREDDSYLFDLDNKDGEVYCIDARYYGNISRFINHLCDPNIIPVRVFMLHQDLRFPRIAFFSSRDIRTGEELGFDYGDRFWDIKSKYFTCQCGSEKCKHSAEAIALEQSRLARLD
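Methyltransferase reactions run at room temperature for 2 h (20 nM enzyme, 500 nM biotin-H3K9 peptide, 20 uM SAM) after a 15 min compound preincubation; product detected by AlphaScreen beads and anti-H3K9me1 antibody.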
CtBP-E1A blk = inhibitors of CtBP/E1A interaction. AlphaScreen GST-E1A/His-CtBP binding, 1536-well; hits give low values. activity change, % (no concentration beside the values). actives 0.49% (n = 340,000). AID 651724; in the data active = activity change below about -65%; inconclusive = mostly about -30% to -63%; also: % is scaled to controls: 0 for no effect and ±100 for the full control effect
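Homogeneous bead-based format: GST-tagged E1A captured on glutathione donor beads, His-tagged CtBP on nickel acceptor beads; compounds precede bead addition by 2 h at 37 °C.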
Six1-Eya2 blk = blocks human Six1 binding to Eya2; Q15475+O00167; AlphaScreen GST-Six1/His-Eya2 binding, biochemical; hits give low values; activity change, % (concentration not given with the values); actives 0.56% (n = 360,000); AID 651725; in the data active = activity change below about -65%; inconclusive = mostly about -30% to -63%; also: % is scaled to controls: 0 for no effect and ±100 for the full control effect
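GST-Six1 + His-Eya2 (5X stock: 250/500 nM); Tris pH 8.0, 300 mM NaCl, 0.05% BSA, 0.02% Tween 20; GSH donor/Ni acceptor beads; 1 h 37 °C dark; AlphaScreen readout.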
BAZ2B block = inhibitors of human BAZ2B bromodomain; Q9UIF8; AlphaScreen BAZ2B-H3K14Ac peptide displacement; Potency, µM (titrated, usually from 114 µM), for the others: top-dose activity change, negative = inhibition, usual class: inhibitors; actives 4.4% (n = 360,000); AID 504333; also: potency is read from the fitted curve at half-maximal effect; % is scaled to controls: 0 for no effect and ±100 for the full control effect; nearly all actives have a fitted effect of over 60% in size
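Protein-peptide AlphaScreen: BAZ2B 50 nM, b-H3K14Ac 50 nM, 1x PBS pH 7.4 + 0.01% Tween-20. Preincubation 30 min RT; cpd 30 min RT (top 110 uM); beads 20 min RT, light-protected.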
JMJD2A Tudor inh = JMJD2A Tudor domain (human) inhibition; AlphaScreen JMJD2A-Tudor / H3K4me3 peptide binding; O75164; Potency, µM (top dose mostly 114 µM), without a hit: top-dose activity change, negative = inhibition, usual class: inhibitors; actives 4.4% (n = 390,000); AID 504339; also: potency is read from the fitted curve at half-maximal effect; % is scaled to controls: 0 for no effect and ±100 for the full control effect; nearly all actives have a fitted effect of over 50% in size
An asterisk follows results filed as active; ? = inconclusive; nt = not tested or not shown; [ ] = remark or other dose. Most compounds without a hit are left out; they make up all but 10% or so of the library. Unless noted, calls follow the shape of the dose curve; as a rule, active = well fitted inhibition curve with a large enough effect; inconclusive = small, poorly fitted or top-dose-only effect; inactive = no such curve, though single readings can be large or run the other way.

SMILES	HP1b binding inh	G9a inh	CtBP-E1A blk	Six1-Eya2 blk	BAZ2B block	JMJD2A Tudor inh
Cc1cc(C)c2oc(=O)cc(CN3CCCCC3)c2c1	36%	?	0	-4	6%	-3%
Cc1ccc(C2=NN(CC(=O)NCCc3ccccc3)C(=O)CC2)cc1	-9%	-10%[59 µM]	nt	nt	-10%	-21%
CCc1cccc(OCCCn2ccnc2)c1	50µM*	16µM*	6	0	32µM*	13µM*
COc1cc(C2C(C#N)=C(N)OC3=C2C(=O)CC(C)(C)C3)ccc1OCCN1CCOCC1 (stereo not drawn)	22%	50µM*	3	0	-12%	-15%
O=C(N=Nc1c(O)[nH]c2ccccc12)c1cc(NS(=O)(=O)c2cccs2)cc(NS(=O)(=O)c2cccs2)c1	0%	-2%	2	-12	-18%	-21%
CCOc1ccc(N=Cc2c(O)cc(C)oc2=O)cc1	38%	-35%	-4	8	-4%	-21%
COc1ccc(N2C(=O)CCSC23C(=O)N(Cc2ccc(F)cc2)c2ccccc23)cc1Cl (stereo not drawn)	20%	?	nt	nt	-1%[57.1 µM]	-25%
Cc1noc(C)c1-c1nc(N(C)Cc2ccco2)c2ccccc2n1	nt	-31%[0.501 µM]	nt	nt	nt	nt
O=C(NCc1ccco1)c1csc2c1CCCCC2	2%	-9%[12.7 µM]	-8	-3	-30%	-18%
C/C=C/C(=O)Nc1nnc(C2CCCCC2)s1	44%	?	9	1	-33%	-6%
O=C(O)CCN1C(=O)C2C3CC(C2C1=O)C1C(c2ccccc2)c2sc(=O)[nH]c2SC31 (stereo not drawn)	19%	-20%	nt	4	nt	-14%
COc1ccc(NC(=O)CSc2nccn2-c2ccccc2)c(OC)c1	-22%	?	-3	-16	?	-33%
Cc1nc(N)sc1C(=O)Nc1ccccc1	24%	50µM*	-1	8	-29%	?
COc1ccc(C(=O)C2C(=O)C(=O)N(Cc3ccco3)C2c2cccs2)cc1 (stereo not drawn)	-16%[57 µM]	nt	nt	nt	nt	-20%[57.1 µM]
Cc1cccc(C)c1NC(=O)Cn1cc(S(=O)(=O)Cc2ccc(F)cc2)c2ccccc21	-17%	-32%[59 µM]	nt	nt	?	?
Nc1nnc(SCC(=O)OCC(=O)c2ccccc2Br)s1	29%	40µM*	3	2	-7%	-15%
COc1ccc(CCC(=O)Nc2nc(C)c(C(=O)N(C)C)s2)cc1	11%	?	0	0	-22%	-12%
Cc1ccc(CC(=O)NCCCc2ccccc2)cc1	14%	-12%[59 µM]	-1	5	1%	14%
Cc1ccc(CNC(=O)c2ccc(Cn3nc(C)c(Cl)c3C)o2)cc1	25%	?	0	-7	50µM*	?
Nc1ccccc1Nc1cc(-c2cccc(Cl)c2)nn1-c1ccccc1	?	28µM*	4	?	22µM*	22µM*
COc1ccc(CCn2c(-c3ccc(Cl)cc3)n[nH]c2=S)cc1OC	36%	2.2µM*	5	-1	?	-21%
CCc1nn2c(=O)cc(COc3cccc(NC(=O)c4ccco4)c3)nc2s1	13%	nt	-10	-2	?	25µM*
COc1ccc(C2/C=C\CN(CC(C)C)C(C)C(=O)N2Cc2ccc(F)cc2)cc1 (stereo not drawn)	44%	nt	nt	nt	nt	-8%
COC(=O)C1=C(C)NC(C)=C(C(=O)OC)C1c1ccc(-c2cc(Cl)ccc2Cl)o1	53%	18µM*	11	1	-5%	-12%
CCOC(=O)C1(Cc2ccccc2)CCCCCC1=O (stereo not drawn)	67%	nt	18	28	nt	30%
SMILES	HP1b binding inh	G9a inh	CtBP-E1A blk	Six1-Eya2 blk	BAZ2B block	JMJD2A Tudor inh
O=C(CN(C(=O)c1csnn1)c1ccc(F)cc1)NCCc1ccccc1	44%	-7%	0	-2	-15%	7%
Cc1ccc(OCC(=O)Nc2nc(-c3ccccn3)cs2)c(C)c1	-9%	40µM*	?	?	3%	-27%
CC(C)COc1ccc(C(=O)CCN2CCCCC2)cc1	55%	16µM*	4	-2	-11%	-13%
COc1cccc2c(SCC(=O)N/N=C/c3ccc(O)c(O)c3)cc(C)nc12	-3%	35µM*	-74*	-71*	?	?
COc1ccc2[nH]c(=O)c(CN(C(=O)c3cccc(Cl)c3)c3ccccc3OC)cc2c1	15%	14µM*	nt	nt	-10%	-12%
Cc1ccc2c(=O)cc(C(=O)Nc3c(C)n(C)n(-c4ccccc4)c3=O)oc2c1	27%	?	nt	nt	-6%	-3%
COc1ccc(/C=C2/SC(=S)N(CC(=O)O)C2=O)cc1OCc1ccc(Cl)cc1	-19%	nt	-16	-19	?	?
CNc1ccc(C(=O)Oc2cc(O/N=[N+](\[O-])N(C)C)c([N+](=O)[O-])cc2[N+](=O)[O-])cc1	-1%	nt	nt	nt	nt	?
Cc1ccccc1NC(=S)Nc1cccc2cnccc12	-18%	1.8µM*	-1	7	-13%	-22%
CCOc1ccc(C2C(C(=O)c3ccc(C)o3)=C(O)C(=O)N2c2nc(C)c(C(=O)OC)s2)cc1 (stereo not drawn)	14%	10µM*	nt	8	-19%	?
CCNC(=O)NC(=O)C(C)Sc1nnc(COc2ccccc2Cl)o1 (stereo not drawn)	63%	18µM*	3	-2	?	?
Cc1ccc(C(=O)NC2CC3CCCC(C2)N3Cc2ccccc2)cc1 (stereo not drawn)	13%	nt	5	0	18%	8%[57.1 µM]
CCOC(=O)/C(C#N)=C1\SS/C(=C(/C#N)C(=O)OCC)S1	nt	1.6µM*	nt	nt	?	nt
Cc1onc(-c2ccccc2)c1C(=O)N1CCN(C)CC1	26%	-26%	8	0	-6%	-6%
Cc1cc(-c2ccccc2)c2c(n1)sc1c(O)cc(=O)[nH]c12	45%	nt	1	3	7%	-5%
COc1ccc(C2CC(=O)N3CN(Cc4ccco4)CSC3=C2C#N)cc1 (stereo not drawn)	?	0.89µM*	-2	-2	?	7.1µM*
CCCCc1nc2cc(C(=O)N3CCCCC3C(=O)OC)ccc2o1 (stereo not drawn)	11%	17%	2	0	-2%	22µM*
O=S(=O)(Nc1ccc(N=Nc2ccc(O)c3ccccc23)cc1)c1ccccc1	40µM*	?	?	?	40µM*	25µM*
c1ccc(-c2cnnc(-c3ccccn3)n2)cc1	34%	nt	-76*	-88*	nt	11µM*
Cn1cc(C(=O)NCc2ccc(Cl)cc2)c(=O)c2cc(S(=O)(=O)N3CCOCC3)ccc21	32%	21%	2	-1	-3%[57.1 µM]	5%
CN(CC(=O)NCc1ccco1)S(=O)(=O)c1cccc2cccnc12	37%	71µM*	1	0	-8%	-12%
CN(C)S(=O)(=O)c1ccc(NC(=O)CSc2nc3ccccc3n2-c2ccccc2)cc1	-6%	-5%[59 µM]	-6	-13	-27%	-27%
COc1cccc(NC(=O)CCc2c(C)nc3ncnn3c2C)c1	36%	7%[59 µM]	nt	nt	-10%	-17%

Screening results from PubChem.
